Data from PubChem BioAssay AID1159580 (chemical genetic matrix, 2015).
“And” between values parts separate entries of the source, which are not always exact repeats. Equal values may be shown once. Out of some 5,500 compounds screened, about 2,000 (36%) were called active. Inconclusive results (about 18%) are left out. Rule as the data show it: active = normalized growth mostly below about 0.91 (no sharp cut-off); inconclusive = no clear call, values can overlap the other calls; inactive = mostly above about 0.92. Some of the results follow.

Experiment: chemical genetic growth profiling, strain panel (AID 1159580);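 also: tested at 20 µM; growth read once vehicle control cultures reached saturation at 30 °C; 1 = growth at the plate median or of vehicle wells; lower values mean less growth of the strain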
Conditions: S. cerevisiae deletion strains, growth OD

Measured: normalized growth

CC(CN1c2ccccc2Sc2ccccc21)N(C)C (configuration not stated)
inactive: locus YAL030W, strain snc1, hits give low values 0.973 | locus YAL040C, strain CLN3, hits give low values 0.985 | locus YBL061C, strain skt5, hits give low values 0.924 | locus YBR009C, strain hhf1, hits give low values 0.954 | locus YBR021W, strain FUR4, hits give low values 0.938 | locus YBR023C, strain chs3, hits give low values 0.927 | locus YBR171W, strain sec66, hits give low values 0.988 | locus YBR229C, strain ROT2, hits give low values 0.95 | locus YBR231C, strain swc5, hits give low values 0.95 | locus YBR279W, strain paf1, hits give low values 0.966 | locus YCL011C, strain gbp2, hits give low values 0.981 | locus YCL016C, strain dcc1, hits give low values 0.975 | locus YCL061C, strain MRC1 (second series), hits give low values 0.998 | locus YCL069W, strain vba3, hits give low values 0.938 | locus YCR088W, strain abp1, hits give low values 0.988 | locus YDL005C, strain med2, hits give low values 1 | locus YDL035C, strain GPR1, hits give low values 0.966 | locus YDL040C, strain nat1, hits give low values 0.982 | locus YDL074C, strain BRE1, hits give low values 0.906 | locus YDL101C, strain DUN1, hits give low values 0.944 | locus YDL134C, strain PPH21, hits give low values 0.979 | locus YDL185W, strain tfp1, hits give low values 0.978 | locus YDL192W, strain arf1, hits give low values 0.982 | locus YDR001C, strain nth1, hits give low values 0.983 | locus YDR069C, strain doa4, hits give low values 0.946 | locus YDR150W, strain NUM1, hits give low values 0.99 | locus YDR159W, strain sac3, hits give low values 0.968 | locus YDR162C, strain NBP2, hits give low values 0.982 | locus YDR195W, strain ref2 1.14 | locus YDR297W, strain sur2, hits give low values 0.937 | locus YDR318W, strain mcm21, hits give low values 0.95 | locus YDR334W, strain swr1, hits give low values 0.985 | locus YDR335W, strain msn5, hits give low values 0.94 | locus YDR363W, strain ESC2, hits give low values 0.993 | locus YDR388W, hits give low values 0.977 | locus YDR392W, strain spt3, hits give low values 1.07 | locus YDR502C, strain sam2, hits give low values 0.948 | locus YEL003W, strain gim4, hits give low values 0.926 | locus YEL037C, strain rad23, hits give low values 0.972 | locus YEL061C, strain CIN8 (second series), hits give low values 0.975 | locus YEL061C, strain CIN8, hits give low values 0.977 | locus YER002W, strain NOP16, hits give low values 0.978 | locus YER016W, strain bim1, hits give low values 0.988 | locus YER110C, hits give low values 0.971 | locus YER111C, strain swi4, hits give low values 0.98 | locus YER155C, strain BEM2, hits give low values 0.987 | locus YER167W, strain BCK2, hits give low values 0.986 | locus YGL078C, strain dbp3, hits give low values 0.972 | locus YGL086W, strain mad1, hits give low values 0.936 | locus YGL167C, strain pmr1, hits give low values 0.987 | locus YGL173C, strain kem1, hits give low values 0.926 | locus YGL227W, strain vid30, hits give low values 0.974 | locus YGL248W, strain PDE1, hits give low values 0.945 | locus YGL253W, strain hxk2, hits give low values 0.963 | locus YGR135W, strain pre9, hits give low values 1 | locus YGR229C, strain SMI1, hits give low values 0.954 and 0.981 | locus YGR252W, strain gcn5, hits give low values 0.815 | locus YHR013C, strain ard1, hits give low values 1.01 | locus YHR027C, strain rpn1, hits give low values 0.927 | locus YHR030C, strain SLT2, hits give low values 0.99 and 1.04 | locus YHR079C, strain IRE1 (second series), hits give low values 0.957 | locus YHR079C, strain IRE1, hits give low values 1.07 | locus YHR094C, strain hxt1, hits give low values 0.974 | locus YHR129C, strain ARP1, hits give low values 0.985 | locus YHR142W, strain chs7, hits give low values 0.879 | locus YHR200W, strain rpn10, hits give low values 0.966 | locus YIL066C, strain RNR3, hits give low values 0.917 | locus YIL073C, strain SPO22, hits give low values 0.968 | locus YIL125W, strain kgd1, hits give low values 0.963 | locus YIR030C, strain dcg1, hits give low values 0.98 | locus YJL092W, strain hpr5, hits give low values 0.949 | locus YJL095W, strain BCK1 (second series), hits give low values 0.96 | locus YJL095W, strain BCK1, hits give low values 0.906 and 1.01 | locus YJL115W, strain asf1, hits give low values 0.974 | locus YJL129C, strain trk1, hits give low values 1.02 | locus YJL134W, strain LCB3, hits give low values 0.984 | locus YJL154C, strain vps35, hits give low values 0.973 | locus YJL164C, strain tpk1, hits give low values 0.964 | locus YJL168C, strain set2, hits give low values 0.983 | locus YJL187C, strain SWE1 (second series), hits give low values 0.894 | locus YJR043C, strain POL32, hits give low values 0.968 | locus YJR066W, strain TOR1, hits give low values 0.972 | locus YJR075W, strain HOC1, hits give low values 0.981 and 1.01
active: locus YAL021C, strain ccr4, hits give low values 0.902 | locus YAL026C, strain drs2, hits give low values 0.721 | locus YDR101C, strain arx1, hits give low values 0.914 | locus YDR137W, strain rgp1, hits give low values 1.25 [resistant] | locus YER015W, strain faa2, hits give low values 0.901 | locus YER155C, strain BEM2 (second series), hits give low values 0.816 | locus YFR010W, strain ubp6, hits give low values 0.88 | locus YGL240W, strain doc1, hits give low values 0.864 | locus YJL166W, strain qcr8, hits give low values 0.896
